Methyltransferases: Primary Screen for Target Class Profiling of Small Molecule Inhibitors of Methyltransferases. purified enzyme, MTase-Glo SAH luminescence; active compounds read low. calls only at 40 µM. 25,000 compounds, 3.9% hits; call rule not given here
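Each enzyme was assayed with SAM and its substrate. SAH formation detected by MTase-Glo luminescence; single-point 40 uM screen[…].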
An asterisk follows results filed as active; ! = a repeat was not active. The sample as a whole holds a higher share of hits than the screen did. On the % scale 0 is the no-effect control and ±100 the full control effect.

`C[C@H]1c2cccc(O)c2C(O)=C2C(=O)[C@]3(O)C(O)=C(C(N)=O)C(=O)[C@@H](N(C)C)[C@@H]3[C@@H](O)[C@@H]21` gave Methyltransferases active.
`COCCc1noc(C2Cc3ccccc3N2C(=O)Nc2ccc3c(c2)OCCO3)n1` (stereo not drawn) gave Methyltransferases inactive.
For CCCCNC(=O)c1cc2n(n1)CC(C)(C(=O)NCCC(C)C)N(C)C2=O (stereo not drawn) the results were Methyltransferases inactive.
Cc1nn(-c2ccccc2)c(C)c1/C=N/N1CCN(Cc2ccccc2)CC1 was read as Methyltransferases inactive.
`COc1ncccc1-c1nc(-c2c(C)noc2C)cc2cc(CN(C)C)oc12` gave Methyltransferases inactive.
`O=C(CCc1nnc2n(Cc3ccc(F)cc3)c(=O)c3ccccc3n12)N1CCOCC1` gave Methyltransferases inactive.
CCCn1c(=O)c2ccc(Cl)cc2n2c(=O)n(Cc3cccc(OC)c3)nc12 was read as Methyltransferases inactive.
For CCOc1ccc(C(=O)Nc2ccc3c(c2)C(=O)N(C)C2=NCCN23)cc1 the results were Methyltransferases inactive.
`Cc1oc(-c2ccccc2)nc1CN1CCCC(C(=O)N2CCC(c3nc(C(=O)N4CCCC4)c(C)o3)CC2)C1` (stereo not drawn) gave Methyltransferases inactive.
For CC1(C)CC[C@]2(C(=O)O)CC[C@]3(C)C(=CCC4[C@@]5(C)C[C@@H](O)[C@H](O)C(CO)(CO)C5CC[C@]43C)C2[C@@H]1O (stereo partly drawn) the results were Methyltransferases active.
C#Cc1cccc(Nc2ncnc3cc(OC)c(OCCCCCCC(=O)NO)cc23)c1 was read as Methyltransferases active.
Screening O=C(NCc1ccc2c(c1)OCO2)c1sc(=S)n2c1[nH]c(=O)c1cc3c(cc12)OCO3 returned Methyltransferases inactive.
`C=C1C(=O)O[C@@H]2[C@H]3C(C)=CC(=O)C3=C(C)CC[C@@H]12` gave Methyltransferases inactive.
Screening C=CCNC(=O)N[C@H]1CCN(C(=O)CC(C)(C)C)[C@@H]1C(=O)N[C@@H](Cc1cccs1)C(N)=O returned Methyltransferases inactive.
Screening C[S+](=O)([O-])N1CCC(c2nnc3n2C(C(=O)NC2CCCCC2)CC3)CC1 (stereo not drawn) returned Methyltransferases inactive.
For C=CC(=O)N1CCN(C(=O)c2cc(-c3cc(Cl)ccc3Cl)c(Cl)cc2OC)CC1 the results were Methyltransferases active.
For CC(=O)NC1CCN(C(=O)Cc2c(C)[nH]c3c(C)ccc(C)c23)C1 (stereo not drawn) the results were Methyltransferases inactive.
For COC(=O)c1ncn2c1C(=O)N(c1cccc(C)c1C)C(C)(C(=O)NC1CCCC1)C2 (stereo not drawn) the results were Methyltransferases inactive.
Screening O=C(CCn1ccc2cc(S(=O)(=O)N3CCCC3)ccc21)NCCc1ccco1 returned Methyltransferases inactive.
Screening CCCn1c(=O)c2ccc(C(=O)NC3CCCC3)cc2n2c(=O)n(CC(=O)NC(C)C)nc12 returned Methyltransferases inactive.
COc1ccccc1N1CCN(c2ncnc3n[nH]c(Br)c23)CC1 was read as Methyltransferases active.
Screening O=C(Nc1ccccc1C(F)(F)F)N1CCCC(Cn2cnc3cccnc32)C1 (stereo not drawn) returned Methyltransferases inactive.
CC(C)CC(=O)OC[C@H]1O[C@@](COC(=O)CC(C)C)(O[C@H]2O[C@H](CO)[C@@H](O)[C@H](O)[C@H]2OC(=O)CC(C)C)[C@@H](OC(=O)CC(C)C)[C@@H]1O was read as Methyltransferases inactive.
Screening CCC(C)NC(=O)Cn1nc2n(C3CC3)c(=O)c3ccc(C(=O)NC(C)CC)cc3n2c1=O (stereo not drawn) returned Methyltransferases inactive.
O=c1c(O)c(-c2ccc(O)c(O)c2)oc2cc(O)cc(O)c12 was read as Methyltransferases active!.
For O=C(Cc1cccs1)N1CCN(c2cc(C(F)(F)F)ncn2)CC1 the results were Methyltransferases inactive.
Screening CCN(CC)CCNC(=O)c1cc2n(n1)CC(C)(C(=O)NC1CCCCC1)N(C)C2=O (stereo not drawn) returned Methyltransferases inactive.
`CCCNC(=O)N1CCn2cccc2C1CCC` (stereo not drawn) gave Methyltransferases inactive.
Screening COc1ccc(C(=O)N2CCC3(CC2)CC(N(Cc2ccccc2)C2CC2)CCO3)cn1 (stereo not drawn) returned Methyltransferases inactive.
CC(C)CNC(=O)c1ccc2c(=O)n(CC(C)C)c3nn(CC(=O)NC(C)C)c(=O)n3c2c1 was read as Methyltransferases inactive.
`C=C1C(=O)OC[C@@H]1C/C=C(\C)CC1CC(C)C(=O)O1` (stereo partly drawn) gave Methyltransferases active.
